PubChem BioAssay
Values without a mark were called inactive. How the calls were made is not given here.

The compounds below were run against Pantothenate synthetase (Mycobacterium tuberculosis (strain ATCC 25618 / H37Rv)) (UniProt P9WIL5) (assay: Coupled enzyme confirmation of inhibitors against recombinant Mtb PanC (AID 375;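 further: 0% = full reaction with vehicle and 100% = no enzyme background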)). Conditions: coupled enzyme assay; at 10 µM, stronger effect = higher value.
Chain of Pantothenate synthetase (Mycobacterium tuberculosis (strain ATCC 25618 / H37Rv)) (P9WIL5 whole entry, looked up): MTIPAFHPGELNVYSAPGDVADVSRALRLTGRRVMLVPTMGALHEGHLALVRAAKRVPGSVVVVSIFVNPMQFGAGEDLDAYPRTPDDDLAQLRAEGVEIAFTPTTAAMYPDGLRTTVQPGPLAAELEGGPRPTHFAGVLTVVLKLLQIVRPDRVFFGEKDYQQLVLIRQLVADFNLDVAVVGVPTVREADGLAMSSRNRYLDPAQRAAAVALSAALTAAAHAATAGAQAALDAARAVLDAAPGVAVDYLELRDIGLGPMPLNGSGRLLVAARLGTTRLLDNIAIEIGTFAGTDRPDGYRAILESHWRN

Row | SMILES | inhibition [%]
1 | O=C(Cn1nc(-c2ccc(Cl)cc2)ccc1=O)NCCCN1CCN(Cc2ccccc2)CC1 | 2
2 | CCCCCCCCNC(C)C(O)c1ccc(SC(C)C)cc1 (stereo unspecified) | 0
3 | Cc1ccc(-c2nn(C)c(=O)c3ccccc23)cc1S(=O)(=O)N1CCOCC1 | 9
4 | Cc1ccccc1N1C(N)=NC(N)=NC1(C)C | 0
5 | Oc1ccccc1C1=Nc2nc3ccccc3n2C(c2ccccc2)C1 (stereo unspecified) | 0
6 | CC(=O)c1cccc(NC(=O)CCNS(=O)(=O)c2cccc3nsnc23)c1 | 0
7 | CCN(CC)S(=O)(=O)c1ccc(NC(=O)CN(c2cccc(F)c2)S(C)(=O)=O)cc1 | 3
8 | CC(=O)c1cc(-c2ccccc2)n(CC(=O)N2CCC(N3CCCCC3)CC2)c1C | 0
9 | CCCCCC1CC(CC(C)C(=O)Nc2nncs2)C(=O)O1 (stereo unspecified) | 9
10 | CC(=O)OCC(=O)[C@@]1(O)CC[C@H]2[C@@H]3CCC4=CC(=O)CC[C@]4(C)[C@H]3[C@@H](O)C[C@@]21C | 5
11 | CCn1cc(C(=O)NC2CCc3ccccc32)c(=O)c2ccc(C)nc21 (stereo unspecified) | 0
12 | CCOC(=O)COc1ccc(S(=O)(=O)Nc2ccc3c(c2)OCO3)cc1 | 2
13 | CCOC(=O)/C=C(\C)Sc1cc(=O)oc2ccccc12 | 6
14 | CCn1c(=N)n(CC(O)c2ccco2)c2ccccc21 (stereo unspecified) | 0
15 | CCOC(=O)c1c(NC(=O)OC)sc(C(=O)N(C)C)c1C | 1
16 | C=CCC(NCc1ccco1)c1ccc(OC)cc1OC (stereo unspecified) | 3
